EPAC1 antagonist = qHTS for Antagonist of cAMP-regulated guanine nucleotide exchange factor 3 (EPAC1): primary screen | EPAC1 GEF assay, Rap1b-BODIPY-GDP exchange fluorescence | 360,000 compounds, 0.14% hits | AID 720709, 2013 | Potency, µM (highest dose often 115 µM), for the others: top-dose activity change, negative = inhibition, usual class: inhibitors | Rap guanine nucleotide exchange factor 3 (Homo sapiens), O95398;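 further: potency means the concentration at half of the fitted maximal effect; plate controls were vehicle for no effect and positive control for full effect; nearly all actives have a fitted effect of over 50% in size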
Target sequence (O95398 whole entry, looked up): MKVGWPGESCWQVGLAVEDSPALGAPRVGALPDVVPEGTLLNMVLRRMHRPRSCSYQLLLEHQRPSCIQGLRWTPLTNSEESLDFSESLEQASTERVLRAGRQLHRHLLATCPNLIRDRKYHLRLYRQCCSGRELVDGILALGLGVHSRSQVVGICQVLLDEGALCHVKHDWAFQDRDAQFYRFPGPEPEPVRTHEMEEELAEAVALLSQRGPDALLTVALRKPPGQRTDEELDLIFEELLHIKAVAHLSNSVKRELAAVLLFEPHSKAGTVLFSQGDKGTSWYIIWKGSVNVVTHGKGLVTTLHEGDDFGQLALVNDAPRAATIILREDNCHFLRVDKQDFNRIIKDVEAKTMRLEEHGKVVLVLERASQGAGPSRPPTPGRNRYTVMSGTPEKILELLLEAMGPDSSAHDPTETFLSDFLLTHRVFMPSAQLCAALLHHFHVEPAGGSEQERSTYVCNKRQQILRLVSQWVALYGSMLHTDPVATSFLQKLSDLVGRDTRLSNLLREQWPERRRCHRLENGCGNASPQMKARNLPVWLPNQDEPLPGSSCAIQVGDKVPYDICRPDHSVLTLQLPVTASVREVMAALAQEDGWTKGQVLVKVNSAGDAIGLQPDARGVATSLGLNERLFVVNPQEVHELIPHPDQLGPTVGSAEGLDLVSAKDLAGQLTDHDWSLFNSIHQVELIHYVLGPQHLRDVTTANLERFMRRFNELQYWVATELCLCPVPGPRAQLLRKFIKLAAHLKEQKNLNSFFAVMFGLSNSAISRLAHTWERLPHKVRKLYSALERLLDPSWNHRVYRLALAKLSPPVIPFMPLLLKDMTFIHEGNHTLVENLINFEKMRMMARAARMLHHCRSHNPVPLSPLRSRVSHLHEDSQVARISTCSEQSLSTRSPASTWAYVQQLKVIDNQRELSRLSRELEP
TRPML1 ag = qHTS for Agonists of the Human Mucolipin Transient Receptor Potential 1 (TRPML1); activation, % (no concentration beside the values); Mucolipin-1 (Homo sapiens), Q9GZU1; AID 624414, 2012; 410,000 compounds, 0.12% hits; TRPML1-expressing cells, Ca2+ dye fluorescence, FDSS; in the data active means activation above about 50%; inconclusive means mostly about 30% to 49%; further: 0% is about no effect
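Cells: TRPML1-DL, 1X Tet inducer, ~16 h at 37 degrees C/5% CO2. Dye: ABD Ca8 no-wash + quencher, 45-90 min RT. Read: 10 s baseline, compound add, 110 s agonist phase; 54-4 EC80 (4uM final), 110 s antagonist phase.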
EPAC2 antagonist = qHTS for Antagonist of cAMP-regulated guanine nucleotide exchange factor 2 (EPAC2): primary screen; Rap guanine nucleotide exchange factor 4 (Homo sapiens), Q8WZA2; EPAC2 GEF exchange of Rap1B-BODIPY-GDP, fluorescence; Potency, µM (series often up to 114 µM), inactives show at the highest dose activity, negative = inhibition, actives largely listed as inhibitors; 360,000 compounds, 0.18% hits; further: potency means the concentration at half of the fitted maximal effect; on the % scale 0 is the no-effect control and ±100 the full control effect; nearly all actives have a fitted effect of over 45% in size
TRPML1 blocker = qHTS for Inhibitors of the Human Mucolipin Transient Receptor Potential 1 (TRPML1); 390,000 compounds, 0.02% hits; activity change, negative = inhibition, % (concentration not given with the values); TRPML1-inducible cells, Ca2+ dye fluorescence, FDSS; active compounds read low; inhibition of EC80 agonist-evoked calcium signal; Mucolipin-1 (Homo sapiens), Q9GZU1; in the data active means activity change below about -50%; inconclusive means between about -30% and that limit;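 further: stimulus is agonist 54-4 at its EC80 concentration; on the % scale 0 is the no-effect control and ±100 the full control effect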
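Tet-induced TRPML1-DL cells loaded with Ca8 no-wash calcium dye were read kinetically on FDSS. Compound addition was followed by EC80 agonist 54-4 (4 uM final); inhibition was read over 110 s.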
EPAC2 agonist = qHTS for Agonist of cAMP-regulated guanine nucleotide exchange factor 4 (EPAC2): primary screen | EPAC2 activation, biochemical qHTS; response scale: 100% = 6.5 mM cAMP response | Potency, µM (series often up to 154 µM), for the others: at the top dose activation, usual class: activators | Rap guanine nucleotide exchange factor 4 (Homo sapiens), Q8WZA2 | 360,000 compounds, 0.079% hits; further: potency means the concentration at half of the fitted maximal effect; nearly all actives have a fitted effect of over 50% in size
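In this primary screen, activation is scored as increased exchange of BODIPY-GDP from Rap1B by 100 nM EPAC2, with 50 uM GDP as competitor. Signal is normalized to the 6.5 mM cAMP agonist control.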
EPAC1 ag = qHTS for Agonist of cAMP-regulated guanine nucleotide exchange factor 3 (EPAC1): primary screen | Rap guanine nucleotide exchange factor 3 (Homo sapiens), O95398 | EPAC1 agonist qHTS, biochemical assay; response scale: 100% = response to 6.5 mM cAMP | Potency, µM (top dose mostly 154 µM), for the others: at the highest dose activation, usual class: activators | 360,000 compounds, 0.073% hits; further: potency means the concentration at half of the fitted maximal effect; nearly all actives have a fitted effect of over 60% in size
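Multi-concentration qHTS readout: loss of Rap1B-bound BODIPY-GDP fluorescence driven by 100 nM EPAC1 with excess GDP (50 uM), monitored kinetically at room temperature; agonist response expressed relative to 6.5 mM cAMP.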
* marks the source's active call; other numbers are inactive results; ? = inconclusive; nt = not tested or not shown. Hits are enriched below; roughly 0.4% of the tested compounds scored in any of these assays. Unless noted, the call rests on the fitted dose curve; in most records, active means well fitted curve in the direction sought with a large enough effect; inconclusive means small, poorly fitted or top-dose-only effect, or another doubt; inactive means no such curve, though single readings can be large; an effect the other way counts as inactive or inconclusive.

SMILES	EPAC1 antagonist	TRPML1 ag	EPAC2 antagonist	TRPML1 blocker	EPAC2 agonist	EPAC1 ag
CCCC(=O)O[C@@H]1C[C@@H](C)N(C(=O)c2ccccc2)c2ccc(C)cc21	8.2%	2.0	20µM*	28.8	-20.5%	-3.4%
C/C(=C\C(=O)c1ccccc1)Nc1ccc(O)cc1	70.8µM*	-0.4	3.0%	-9.0	3.0%	20.5%
COc1cc2ncnc(N3CCN(C(=O)Nc4ccc(Oc5ccccc5)cc4)CC3)c2cc1OC	nt	-0.7	nt	nt	nt	nt
Cc1nc(C)c(-c2csc(Nc3ccc(C(=O)O)c(O)c3)n2)s1	?	-1.2	10µM*	-1.8	-0.8%	18.8%
Cc1cc(C)nc(/N=C(\N)Nc2ccc(OCc3ccccc3)cc2)n1	-15.3%	81.1*	-12.2%	5.4	3.2%	2.7%
COC(=O)c1cn(C(=O)c2cc(OC)c(OC)c(OC)c2)c2ccccc12	0.9%	-0.4	17.8µM*	34.7	5.3%	-1.1%
Cc1ccc(-n2nnnc2-c2cnc(N3CCCC3)nc2C(F)(F)F)cc1	-17.4%	11.2	-4.6%	4.9	0.6%	3.1%
C[N+]1(CC(=O)c2cccc([N+](=O)[O-])c2)CCOCC1	nt	-0.1	nt	nt	nt	nt
O=C(c1cnn2c(C(F)F)cc(-c3ccccc3)nc12)N1CCc2ccccc2C1	-3.8%	58.5*	?	-2.8	-1.2%	14.1%
COc1cc(/C=C2\SC(=O)N(c3ccccc3Cl)C2=O)cc([N+](=O)[O-])c1O	79.4µM*	2.4	?	30.6	-4.8%	0.1%
COC(=O)c1ccccc1NC1=C/C(=N\S(=O)(=O)c2ccc(C(=O)O)cc2)c2ccccc2C1=O	39.8µM*	1.4	?	2.3	12.7%	5.7%
CC(C)CCn1c(Oc2ccccc2Cl)nc2c1c(=O)n(C)c(=O)n2C	-11.6%	0.5	31.6µM*	26.8	0.2%	0.9%
COc1cc2nc(N3CCCN(C)CC3)nc(N(C)C)c2cc1OC	nt	-0.1	nt	nt	nt	nt
COc1cc(/C=C/C(=O)O)ccc1OS(=O)(=O)c1c(C)c(C)cc(C)c1C	-5.6%	0.5	-4.2%	26.7	8.5%	-4.4%
Cc1ccccc1NC1c2ccccc2C(=O)N1Cc1ccco1 (configuration not stated)	3.3%	-0.3	31.6µM*	5.8	7.6%	-10.3%
COc1ccc(-n2c(=O)c3sc4ccccc4c3n(CC(=O)NC3CCCCC3)c2=O)cc1	nt	-0.7	nt	1.0	nt	nt
COc1cc(Cl)c(C)cc1NC(=O)CSc1cc(Cl)ccc1Cl	25.1µM*	1.1	15.2%	-9.2	-5.4%	7.4%
CC(C)(C)n1ncc2c(=O)n(Cc3cccc(-c4ccccc4)c3)cnc21	nt	3.8	nt	38.5	nt	nt
COc1ccccc1N1C(=O)C2C(C(=O)c3ccccc3)=NN(c3ccc(Br)cc3)C2C1=O (configuration not stated)	35.5µM*	9.0	50.1µM*	-12.6	-2.1%	-38.3%
CC(=O)Nc1cccc(C(=O)/C=C/c2ccc(Br)cc2)c1	-19.5%	-0.1	-8.4%	6.3	14.5%	13.6%
COc1cc2nc(N3CCN(C)CC3)nc(NC3CCN(C)CC3)c2cc1OC	nt	-0.6	nt	nt	nt	nt
Cc1[nH]c2ccccc2c1C1N2CC3(C)CN1CC(C)(C2)C3=O (configuration not stated)	nt	0.3	nt	17.7	nt	nt
Cc1ccc(S(=O)(=O)N2[C@@H](c3ccc(Cl)c(Cl)c3)C(C(=O)O)=C[C@H]2CC2CCCC2)cc1	50.1µM*	3.5	?	33.1	-2.7%	-14.5%
Cc1ccnc2ccc([N+](=O)[O-])cc12	nt	-0.6	nt	nt	nt	nt
C/C(C/C(C)=C1/SC(=S)NC1=O)=C1\SC(=S)NC1=O	20µM*	-0.2	?	-2.5	13.6%	-2.8%
SMILES	EPAC1 antagonist	TRPML1 ag	EPAC2 antagonist	TRPML1 blocker	EPAC2 agonist	EPAC1 ag
COc1cc(Cl)c(C)cc1NC(=O)CSc1ccc(C)cc1	-1.4%	1.3	-2.3%	3.3	2.8%	8.9%
C[N+](C)(CCCCCI)c1ccc(/C=C/c2nc3ccccc3s2)cc1	nt	3.7	nt	nt	nt	nt
CC(C)(C)n1ncc2c(=O)n(Cc3ccccc3Cl)cnc21	nt	2.3	nt	-0.7	nt	nt
O=C(c1cc(-c2ccc(O)cc2)on1)N1CCCCCC1	-5.5%	2.9	-5.7%	-51.6*	7.6%	5.2%
O=C(NCc1cccc(F)c1)c1cccc2c1C(=O)c1ccc(N3CCC(Cc4ccccc4)CC3)cc1S2(=O)=O	112.7%	29.2	117.4%	6.6	-74.9%	-69.1%
CCc1ccc([C@@H]2CC=C(C(=O)O)[C@H](c3ccc(C(C)(C)C)cc3)N2S(=O)(=O)c2ccc(C)cc2)cc1	44.7µM*	0.5	56.2µM*	-15.7	-14.9%	-32.8%
O=C(O)c1ccccc1NS(=O)(=O)c1ccc(NN=Cc2cccc(Cl)c2)c([N+](=O)[O-])c1	50.1µM*	1.4	?	-19.6	-7.6%	-3.2%
COc1ccc(N(C(=O)c2ccco2)S(=O)(=O)c2cc(OC)ccc2OC)cc1	-0.9%	-1.7	-11.3%	-12.6	10µM*	6.2%
CCN(CC)c1ccc(/C=C/c2ccc3ccccc3n2)cc1	nt	0.5	nt	nt	nt	nt
O=c1[nH][nH]c(-c2ccccc2O)c1C(C[N+](=O)[O-])c1ccc(Br)cc1 (configuration not stated)	17.1%	-0.3	11.2µM*	-10.5	-8.7%	-13.0%
